For experiment [1], the target named is Serine/threonine-protein kinase WNK2 (Homo sapiens) (UniProt Q9Y3S1). The settings on record: at 10 µM.
Experiment [2] has as its target Serine/threonine-protein kinase WNK3 (Homo sapiens) (UniProt Q9BYP7). Conditions: at 1 µM.
The target is the same in experiment [3]. The settings on record: at 10 µM.
In experiment [4] the target is Tyrosine-protein kinase Yes (Homo sapiens) (UniProt P07947). Conditions: at 10 µM.
The target of experiment [5] is T1, Tyrosine-protein kinase ZAP-70 (Homo sapiens) (UniProt P43403).
T1 sequence (whole entry): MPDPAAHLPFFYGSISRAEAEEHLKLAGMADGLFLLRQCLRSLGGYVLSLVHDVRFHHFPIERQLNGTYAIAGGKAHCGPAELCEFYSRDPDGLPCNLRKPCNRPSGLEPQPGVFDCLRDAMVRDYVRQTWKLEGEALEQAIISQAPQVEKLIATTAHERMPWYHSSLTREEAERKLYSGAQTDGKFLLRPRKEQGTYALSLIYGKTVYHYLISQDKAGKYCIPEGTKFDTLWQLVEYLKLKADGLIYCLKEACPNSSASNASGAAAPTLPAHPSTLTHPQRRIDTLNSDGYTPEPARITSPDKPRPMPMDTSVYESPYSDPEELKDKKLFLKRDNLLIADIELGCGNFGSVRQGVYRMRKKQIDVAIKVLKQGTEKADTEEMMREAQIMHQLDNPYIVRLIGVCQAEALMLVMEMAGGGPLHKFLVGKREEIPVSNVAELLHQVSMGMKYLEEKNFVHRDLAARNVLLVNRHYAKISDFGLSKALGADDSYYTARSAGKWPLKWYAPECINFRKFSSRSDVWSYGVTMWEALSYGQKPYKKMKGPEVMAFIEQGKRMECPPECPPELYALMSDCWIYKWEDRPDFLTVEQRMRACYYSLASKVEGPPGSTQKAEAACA
The settings on record: at 1 µM.

Experiment [6] deals with Death-associated protein kinase 3 (Homo sapiens) (UniProt O43293). The settings on record: at 1 µM.
Experiment [7] has the same target. Conditions: at 10 µM.
The target of experiment [8] is RAF proto-oncogene serine/threonine-protein kinase (Homo sapiens) (UniProt P04049). The settings on record: at 1 µM.
RAF proto-oncogene serine/threonine-protein kinase (Homo sapiens), sequence (P04049 whole entry): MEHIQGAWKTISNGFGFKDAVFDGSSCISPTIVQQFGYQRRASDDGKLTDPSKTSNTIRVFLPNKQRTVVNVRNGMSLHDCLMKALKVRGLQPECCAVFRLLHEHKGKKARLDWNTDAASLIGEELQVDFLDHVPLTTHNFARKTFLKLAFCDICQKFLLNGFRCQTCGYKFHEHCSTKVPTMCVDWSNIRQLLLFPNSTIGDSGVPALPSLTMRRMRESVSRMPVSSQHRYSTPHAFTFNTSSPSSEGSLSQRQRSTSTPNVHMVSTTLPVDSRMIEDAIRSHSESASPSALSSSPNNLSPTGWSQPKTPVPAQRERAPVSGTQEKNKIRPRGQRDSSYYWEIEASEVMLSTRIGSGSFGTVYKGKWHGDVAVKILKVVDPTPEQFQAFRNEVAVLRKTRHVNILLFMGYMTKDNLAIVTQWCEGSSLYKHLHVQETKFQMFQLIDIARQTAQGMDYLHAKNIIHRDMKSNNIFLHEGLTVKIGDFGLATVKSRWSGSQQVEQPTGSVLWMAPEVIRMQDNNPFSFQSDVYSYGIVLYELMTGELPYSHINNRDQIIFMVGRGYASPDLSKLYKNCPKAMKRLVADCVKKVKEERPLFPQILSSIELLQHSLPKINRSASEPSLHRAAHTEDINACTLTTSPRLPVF
The target is the same in experiment [9]. Conditions: at 10 µM.
In experiment [10] the target is Mast/stem cell growth factor receptor Kit (Homo sapiens) (UniProt P10721). The settings on record: at 10 µM.
Mast/stem cell growth factor receptor Kit (Homo sapiens), sequence (P10721 whole entry): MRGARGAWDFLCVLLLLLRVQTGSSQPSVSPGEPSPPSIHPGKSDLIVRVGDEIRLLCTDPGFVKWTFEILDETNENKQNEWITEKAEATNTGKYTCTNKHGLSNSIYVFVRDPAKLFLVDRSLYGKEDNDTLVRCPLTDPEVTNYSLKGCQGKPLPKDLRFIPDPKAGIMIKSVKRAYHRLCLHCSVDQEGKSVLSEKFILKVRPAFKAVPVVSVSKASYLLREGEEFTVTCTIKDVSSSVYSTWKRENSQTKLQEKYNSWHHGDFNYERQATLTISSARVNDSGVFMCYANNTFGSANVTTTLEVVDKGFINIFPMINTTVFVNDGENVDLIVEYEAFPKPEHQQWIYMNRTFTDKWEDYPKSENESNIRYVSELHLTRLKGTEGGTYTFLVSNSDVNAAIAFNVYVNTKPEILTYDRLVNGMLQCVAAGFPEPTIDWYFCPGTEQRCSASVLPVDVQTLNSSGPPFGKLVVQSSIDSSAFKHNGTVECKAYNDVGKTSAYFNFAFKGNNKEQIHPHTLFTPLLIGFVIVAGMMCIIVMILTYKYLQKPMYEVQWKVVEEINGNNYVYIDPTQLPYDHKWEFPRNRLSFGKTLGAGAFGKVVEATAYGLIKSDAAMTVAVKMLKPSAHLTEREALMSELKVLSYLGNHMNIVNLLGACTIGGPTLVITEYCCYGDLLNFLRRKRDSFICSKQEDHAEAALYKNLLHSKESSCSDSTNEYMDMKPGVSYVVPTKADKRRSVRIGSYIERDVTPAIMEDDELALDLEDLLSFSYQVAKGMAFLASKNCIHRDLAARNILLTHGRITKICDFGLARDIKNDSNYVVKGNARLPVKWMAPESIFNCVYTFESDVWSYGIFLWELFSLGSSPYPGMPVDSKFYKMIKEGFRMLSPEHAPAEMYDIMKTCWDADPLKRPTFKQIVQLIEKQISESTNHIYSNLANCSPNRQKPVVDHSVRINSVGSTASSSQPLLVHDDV
In experiment [11] the target is Proto-oncogene tyrosine-protein kinase Src (Homo sapiens) (UniProt P12931). Conditions: at 10 µM.
Proto-oncogene tyrosine-protein kinase Src (Homo sapiens), sequence (P12931 2-536 limits assumed): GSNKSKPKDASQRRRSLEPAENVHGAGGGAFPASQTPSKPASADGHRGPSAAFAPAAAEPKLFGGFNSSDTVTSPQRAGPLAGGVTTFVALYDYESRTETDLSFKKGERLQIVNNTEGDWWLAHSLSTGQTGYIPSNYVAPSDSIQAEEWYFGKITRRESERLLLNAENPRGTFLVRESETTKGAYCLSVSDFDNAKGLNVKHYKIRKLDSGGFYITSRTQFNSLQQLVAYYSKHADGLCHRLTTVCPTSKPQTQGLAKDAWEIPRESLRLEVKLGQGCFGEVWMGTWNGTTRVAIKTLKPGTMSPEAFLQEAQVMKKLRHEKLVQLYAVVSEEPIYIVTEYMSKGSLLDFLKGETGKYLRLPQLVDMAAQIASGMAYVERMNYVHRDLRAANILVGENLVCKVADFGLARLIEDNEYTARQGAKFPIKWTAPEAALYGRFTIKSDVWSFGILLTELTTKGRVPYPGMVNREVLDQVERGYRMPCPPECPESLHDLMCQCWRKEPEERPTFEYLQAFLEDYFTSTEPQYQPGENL
For experiment [12], the target named is Serine/threonine-protein kinase mTOR (Homo sapiens) (UniProt P42345). The settings on record: at 1 µM.
Experiment [13] shares this target. The settings on record: at 10 µM.
For experiment [14], the target named is Tyrosine-protein kinase Yes (Homo sapiens) (UniProt P07947). The settings on record: at 1 µM.
Experiment [15] addresses Mast/stem cell growth factor receptor Kit (Homo sapiens) (UniProt P10721). The settings on record: at 1 µM.
Experiment [16] addresses Proto-oncogene tyrosine-protein kinase Src (Homo sapiens) (UniProt P12931). Conditions: at 1 µM.
Experiment [17] addresses Serine/threonine-protein kinase mTOR (Homo sapiens) (UniProt P42345). Conditions: at 1 µM. This is another data set of the same source.
Experiment [18] has the same target. Conditions: at 10 µM. This is another data set of the same source.
Experiment [19] has as its target T2, Eukaryotic elongation factor 2 kinase (Homo sapiens) (UniProt O00418).
T2 sequence (whole entry): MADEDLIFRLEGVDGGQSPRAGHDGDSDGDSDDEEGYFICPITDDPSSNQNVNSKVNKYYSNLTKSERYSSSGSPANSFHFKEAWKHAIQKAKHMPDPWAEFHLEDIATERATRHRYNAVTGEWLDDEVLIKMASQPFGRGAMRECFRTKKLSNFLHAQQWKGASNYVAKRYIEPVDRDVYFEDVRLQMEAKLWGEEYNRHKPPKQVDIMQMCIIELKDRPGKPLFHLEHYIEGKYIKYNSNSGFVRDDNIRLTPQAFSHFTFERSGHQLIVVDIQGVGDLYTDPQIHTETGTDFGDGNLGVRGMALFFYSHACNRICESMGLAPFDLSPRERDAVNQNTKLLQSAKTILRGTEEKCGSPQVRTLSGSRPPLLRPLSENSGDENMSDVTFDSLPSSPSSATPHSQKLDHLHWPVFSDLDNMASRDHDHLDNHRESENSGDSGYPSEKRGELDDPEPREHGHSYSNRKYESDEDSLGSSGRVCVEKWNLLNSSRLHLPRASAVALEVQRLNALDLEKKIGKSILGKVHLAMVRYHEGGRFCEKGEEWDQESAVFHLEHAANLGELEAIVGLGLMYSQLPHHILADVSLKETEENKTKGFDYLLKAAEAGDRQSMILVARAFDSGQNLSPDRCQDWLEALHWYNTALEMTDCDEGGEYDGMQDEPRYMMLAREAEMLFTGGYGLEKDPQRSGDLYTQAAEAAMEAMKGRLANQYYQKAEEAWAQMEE
The settings on record: at 1 µM.

For experiment [20], the target named is T2, Eukaryotic elongation factor 2 kinase (Homo sapiens). The settings on record: at 10 µM.

The residual activity is the signal under treatment as a percentage of the control signal.

Serine/threonine-protein kinase WNK2 (Homo sapiens), sequence (Q9Y3S1 whole entry): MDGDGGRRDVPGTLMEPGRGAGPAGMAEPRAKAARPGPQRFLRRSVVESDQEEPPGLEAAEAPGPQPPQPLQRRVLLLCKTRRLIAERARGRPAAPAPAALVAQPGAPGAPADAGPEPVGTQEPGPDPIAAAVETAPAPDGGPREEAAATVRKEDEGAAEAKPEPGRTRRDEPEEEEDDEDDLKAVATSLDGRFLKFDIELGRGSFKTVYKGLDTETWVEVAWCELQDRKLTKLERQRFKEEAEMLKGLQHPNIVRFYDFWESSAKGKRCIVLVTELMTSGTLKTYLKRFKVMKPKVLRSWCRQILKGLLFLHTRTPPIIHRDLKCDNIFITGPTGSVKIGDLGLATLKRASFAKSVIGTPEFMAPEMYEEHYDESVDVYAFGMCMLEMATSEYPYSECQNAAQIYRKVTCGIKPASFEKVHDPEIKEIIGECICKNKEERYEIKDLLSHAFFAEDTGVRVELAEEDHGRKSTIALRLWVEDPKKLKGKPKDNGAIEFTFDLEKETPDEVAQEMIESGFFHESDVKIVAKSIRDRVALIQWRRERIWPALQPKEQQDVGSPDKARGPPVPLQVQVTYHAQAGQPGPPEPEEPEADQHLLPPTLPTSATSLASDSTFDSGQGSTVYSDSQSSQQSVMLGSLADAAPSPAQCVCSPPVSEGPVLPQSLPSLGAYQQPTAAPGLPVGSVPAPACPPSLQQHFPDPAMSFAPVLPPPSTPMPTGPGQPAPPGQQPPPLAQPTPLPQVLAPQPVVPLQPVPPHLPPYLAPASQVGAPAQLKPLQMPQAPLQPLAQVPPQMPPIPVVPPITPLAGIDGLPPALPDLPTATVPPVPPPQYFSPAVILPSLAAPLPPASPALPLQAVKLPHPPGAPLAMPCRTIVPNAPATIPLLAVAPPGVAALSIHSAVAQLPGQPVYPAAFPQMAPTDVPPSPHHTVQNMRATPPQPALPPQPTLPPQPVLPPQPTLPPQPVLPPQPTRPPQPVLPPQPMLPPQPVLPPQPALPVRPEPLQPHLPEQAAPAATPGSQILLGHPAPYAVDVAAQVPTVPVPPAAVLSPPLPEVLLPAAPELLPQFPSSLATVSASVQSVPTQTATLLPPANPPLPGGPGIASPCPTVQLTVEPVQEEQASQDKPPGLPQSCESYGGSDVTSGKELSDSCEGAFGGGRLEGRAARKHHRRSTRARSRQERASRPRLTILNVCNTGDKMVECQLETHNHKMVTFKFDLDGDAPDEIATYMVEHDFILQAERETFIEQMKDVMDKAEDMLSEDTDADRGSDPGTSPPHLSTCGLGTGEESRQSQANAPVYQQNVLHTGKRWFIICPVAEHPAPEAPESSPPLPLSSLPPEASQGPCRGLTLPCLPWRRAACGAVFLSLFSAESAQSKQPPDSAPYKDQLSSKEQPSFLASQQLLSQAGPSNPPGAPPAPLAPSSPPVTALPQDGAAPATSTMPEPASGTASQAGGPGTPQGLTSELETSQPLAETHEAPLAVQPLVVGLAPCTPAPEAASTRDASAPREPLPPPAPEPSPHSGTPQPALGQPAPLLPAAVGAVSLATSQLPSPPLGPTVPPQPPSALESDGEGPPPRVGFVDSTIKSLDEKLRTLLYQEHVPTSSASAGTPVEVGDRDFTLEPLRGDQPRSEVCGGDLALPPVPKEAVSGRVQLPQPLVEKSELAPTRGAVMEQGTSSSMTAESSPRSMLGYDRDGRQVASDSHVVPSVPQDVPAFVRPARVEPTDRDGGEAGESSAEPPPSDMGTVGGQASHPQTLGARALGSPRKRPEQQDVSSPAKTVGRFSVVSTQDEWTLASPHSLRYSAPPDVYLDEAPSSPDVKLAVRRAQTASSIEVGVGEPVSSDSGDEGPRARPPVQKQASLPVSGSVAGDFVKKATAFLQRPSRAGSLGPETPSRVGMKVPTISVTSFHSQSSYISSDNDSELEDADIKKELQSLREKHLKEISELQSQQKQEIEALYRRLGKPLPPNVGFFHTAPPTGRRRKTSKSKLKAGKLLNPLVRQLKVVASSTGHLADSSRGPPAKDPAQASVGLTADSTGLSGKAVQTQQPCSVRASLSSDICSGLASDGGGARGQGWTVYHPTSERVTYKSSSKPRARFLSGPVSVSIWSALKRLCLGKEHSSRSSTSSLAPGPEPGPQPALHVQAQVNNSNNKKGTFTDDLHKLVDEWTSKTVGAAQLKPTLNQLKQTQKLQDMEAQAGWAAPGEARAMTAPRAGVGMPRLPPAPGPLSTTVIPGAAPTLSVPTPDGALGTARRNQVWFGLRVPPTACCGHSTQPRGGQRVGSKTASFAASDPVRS
Tyrosine-protein kinase Yes (Homo sapiens), sequence (P07947 2-543 limits assumed): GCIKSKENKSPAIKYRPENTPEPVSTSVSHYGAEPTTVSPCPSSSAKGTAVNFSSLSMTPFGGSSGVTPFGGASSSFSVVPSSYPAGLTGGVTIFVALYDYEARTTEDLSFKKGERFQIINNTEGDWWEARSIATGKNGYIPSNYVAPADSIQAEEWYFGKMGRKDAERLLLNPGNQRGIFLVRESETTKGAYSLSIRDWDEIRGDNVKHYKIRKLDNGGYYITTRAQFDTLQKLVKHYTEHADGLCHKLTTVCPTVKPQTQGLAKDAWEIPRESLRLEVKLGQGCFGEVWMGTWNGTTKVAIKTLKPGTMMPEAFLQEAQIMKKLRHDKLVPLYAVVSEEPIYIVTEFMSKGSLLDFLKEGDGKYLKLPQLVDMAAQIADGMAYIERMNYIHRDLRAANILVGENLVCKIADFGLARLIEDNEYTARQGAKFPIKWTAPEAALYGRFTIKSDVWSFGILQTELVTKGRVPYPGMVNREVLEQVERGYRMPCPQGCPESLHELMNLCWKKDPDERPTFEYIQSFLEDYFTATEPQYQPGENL

On to `O=C(O)/C=C/c1cc(Br)c(Br)c(Br)c1Br`, for which the residual activity in experiment [1] was 89%; in experiment [2], 108% (inactive); in experiment [3], 94%; in experiment [4], 96%; in experiment [5], 108%; in experiment [6], 100%. Also, the residual activity was 75% in experiment [7]; 81% in [8]; 49% in [9]; 103% in [10]; 82% in [11]; 104% in experiment [12]. Also, the residual activity in [13] turned out to be 70%.
As for `NC(=O)Nc1sc(-c2ccc(F)cc2)cc1C(N)=O`, the residual activity in [1] is 68%; in experiment [2] it was 81% (inactive); in [3] it was 75%; in experiment [14], 38%; in [4], 4%; in experiment [5] it was 96%. For the same compound, the residual activity was determined as 85% in experiment [6]; 50% in experiment [7]; 54% in experiment [8]; 19% in experiment [9]; 56% in experiment [15]; 4% in experiment [10]. The residual activity is 54% in experiment [16], 10% in [11], 114% in [12] and 92% in [13].
Turning to `O=C(c1ccccc1)c1ccc(N2CCOCC2)cc1O`, the residual activity in experiment [1] was 94%; in experiment [2], 112% (inactive); in [3], 97%; in experiment [14], 115%; in experiment [4], 95%; in experiment [6], 84%. The residual activity is 93% in experiment [8]; 94% in experiment [9]; 111% in [15]; 96% in experiment [10]; 87% in [16]; 93% in experiment [11]. Also, the residual activity in experiment [12] was determined as 88%; in [13], 94%; in experiment [17], 96%; in [18], 54%.
As for `O=C1C(Cl)=C(N2C(=O)CCC2=O)C(=O)c2ccccc21`, the residual activity was 92% in experiment [1]; 94% (inactive) in experiment [2]; 95% in experiment [3]; 101% in [4]; 82% in [8]; 61% in experiment [9]. The residual activity was 101% in [15]; 98% in [10]; 124% in experiment [16]; 89% in experiment [11]; 78% in experiment [18].
For the compound `COc1ccc2c(c1)c(C1=C(c3c[nH]c4ccccc34)C(=O)NC1=O)cn2CCCN(C)C`, the residual activity in experiment [1] is 68%; in experiment [2] it was 105% (inactive); in experiment [3], 77%; in experiment [14], 75%; in [4] it was 20%; in experiment [5], 99%. The residual activity stood at 61% in experiment [6]; 27% in [7]; 81% in experiment [8]; 109% in [15]; 81% in experiment [10]; 113% in experiment [12]. The results for the residual activity in experiment [13], in experiment [17] and in [18] were 111%, 113% and 100%, respectively.
Regarding `N#Cc1c(NC(=O)c2cccc3ccccc23)sc2c1CCCC2`, the residual activity is 95% in [1]; 84% in experiment [3]; 129% in experiment [14]; 91% in [8]; 78% in [9]; 94% in experiment [10].
Regarding `O=c1cc(N2CCNCC2)oc2c(-c3ccccc3)cccc12`, the residual activity in [1] was 80%; in experiment [2], 133% (inactive); in experiment [3], 98%; in experiment [4] it was 91%; in experiment [5], 103%; in [7], 99%. The residual activity stood at 88% in experiment [8]; 87% in [9]; 97% in [15]; 95% in experiment [10]; 94% in experiment [16]; 99% in [11]. For the same compound, the residual activity came to 90% in experiment [12], 99% in experiment [13], 76% in experiment [17] and 90% in experiment [18].
Take `N#C/C(=C1/Nc2ccccc2S1)c1ccnc(NCCc2cccnc2)n1`: the residual activity is 28% in [1]; 73% (inactive) in experiment [2]; 39% in experiment [3]; 113% in experiment [14]; 48% in [4]; 76% in [7]. Besides, the residual activity in experiment [12] amounted to 89%; in [13] it was 62%.
On to `COc1cc2c(cc1OC)-c1n[nH]c(Nc3cccc(F)c3)c1C2`, for which the residual activity in experiment [1] was found to be 46%; in experiment [3], 59%; in experiment [14], 17%; in experiment [4], 1%; in experiment [6], 73%; in [7], 98%. For the same compound, the residual activity in experiment [8] was 64%; in [9], 54%; in experiment [15], 0%; in [10], 0%; in [16] it was 44%; in [11] it was 7%. For the same compound, the results for the residual activity in experiment [12], in experiment [13] and in experiment [18] were 110%, 108% and 107%, respectively.
As to `c1ccc(-c2cnc(Nc3ccc(OCCN4CCCC4)cc3)s2)cc1`, the residual activity in experiment [1] is 80%; in experiment [2], 114% (inactive); in experiment [3] it was 100%; in experiment [14], 32%; in experiment [4] it was 3%; in [15], 1%. The residual activity stood at 1% in [10]; 70% in experiment [16]; 29% in [11]; 100% in experiment [12]; 106% in experiment [13].
In the case of `Cn1c2ccccc2c2c3c(c4c5ccccc5n(CCC#N)c4c21)CNC3=O`, the residual activity in experiment [1] is 78%; in experiment [2], 105% (inactive); in experiment [14] it was 45%; in [4], 61%; in experiment [5], 81%; in experiment [8] it was 72%. The residual activity in experiment [9] was 93%; in experiment [15], 113%; in experiment [10], 82%; in [16], 69%; in experiment [11] it was 79%; in experiment [19], 100% (inactive). Besides, the residual activity in [20] is 116%; in [12], 115%; in [13], 112%; in experiment [17] it was 72%; in experiment [18] it was 99%.
For `CCOC(=O)c1c(C)[nH]c(/C=C2\C(=O)Nc3ccccc32)c1C`, the residual activity in experiment [1] is 90%; in experiment [2], 93% (inactive); in experiment [3] it was 92%; in experiment [14], 91%; in experiment [4], 80%; in experiment [6], 94%. Further, the residual activity turned out to be 100% in experiment [8]; 38% in [15]; 53% in experiment [10]; 98% in experiment [12]; 99% in [13].

The values are drawn from ChEMBL document CHEMBL2218924, “A broad activity screen in support of a chemogenomic map for kinase signalling research and drug discovery” (Biochem J, 2013).
